# Laboratory results taken from PubChem BioAssay (NCATS).
# Results filed as inconclusive are left out. Where a call stands in place of a potency, no number is given. Unmarked numbers belong to inactive results. Calls of active or inactive are those of the source. Calls come from the whole dose curve; as a rule, active = well fitted cell-killing curve with a large enough effect; inconclusive = small, poorly fitted or top-dose-only effect, or effect the other way; inactive = no such curve, though single readings can be large or run the other way.
# Key:
# [1] = Viability qHTS for spleen associated tyrosine kinase inhibitor (SYKi) naive MV4-11 cells (AID 1963823); note: nearly all actives have a fitted effect of over 40% in size
# Outline: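 Compounds were dispensed acoustically onto plates, MV4-11 cells (SYKi-naive) added at 500 per well, and plates incubated 72 hr at 37 C. CellTiter-Glo was added and luminescence measured after 10 min.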
# [2] = Viability qHTS for spleen associated tyrosine kinase inhibitor (SYKi) drug resistant MV4-11 cells (AID 1963824); note: nearly all actives have a fitted effect of over 35% in size
# Outline: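 SYK-inhibitor-resistant MV4-11 AML cells were seeded at 500 per well onto compound and cultured 72 hours (37 °C, 5% CO2). CellTiter-Glo was then added, and after 10 min at room temperature, luminescence gave viability.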
# Potency is the fitted concentration of half-maximal effect.
Structure (SMILES),Potency [1],Potency [2]
C=C1C2(C)CC3C4(C)C=CC(=O)OC(C)(C)C4CCC3(C)C1(C(=O)OC)C(=O)C(C)(O)C2=O (centres undefined),inactive,0.224 µM (active)
COc1cc(C2Oc3c(OC)cc(/C=C/C(=O)OC[C@H]4O[C@@H](OC(C)(C)C(=O)O)[C@H](O)[C@@H](O)[C@@H]4O)cc3C2CO)ccc1O (some centres undefined),inactive,inactive
CC(NCCC(c1ccccc1)c1ccccc1)c1ccccc1 (centres undefined),13.3 µM (active),10.6 µM (active)
C/C(=C\CCC(C)CCO)C(=O)OC1(C)CCC2C(C(=O)O)=COC(OC3OC(CO)C(O)C(O)C3O)C21 (centres undefined),inactive,inactive
C[C@@H](OC(=O)/C=C/c1ccc(O)cc1)C1=C[C@]2(C=C[C@@H]3C(C(=O)O)=CO[C@@H](O[C@@H]4O[C@H](CO[C@@H]5O[C@H](CO)[C@@H](O)[C@H](O)[C@H]5O)[C@@H](O)[C@H](O)[C@H]4O)[C@@H]32)OC1=O,inactive,inactive
CC1CCCC(O)CC(=O)c2c(O)cc(O)cc2CC(=O)O1 (centres undefined),3.21 µM (active),2.02 µM (active)
CC(C)CCNC(=O)[C@H](CC(C)C)NC(=O)[C@H]1O[C@@H]1C(=O)O,inactive,inactive
Fc1ccccc1CNCc1ccc(-c2ccnc3[nH]ccc23)cc1,5.17 µM (active),9.2 µM (active)
CC1(CCOC2OC(CO)C(O)C(O)C2O)CCC23OC2(C1)C(O)CC1C(C)(C(=O)O)CCCC13C (centres undefined),inactive,inactive
COc1cc(Nc2cnc(C#N)c(O[C@H](C)CN(C)C)n2)ncc1-c1cnn(C)c1,0.934 µM (active),1.32 µM (active)
CC(=O)NCCNc1cc(Cl)nn2c(-c3cccc(S(=O)(=O)N(C)C)c3)c(C)nc12,1.46 µM (active),1.64 µM (active)
COc1cc(OC)cc(N2CCN(C(=O)Nc3nc4cc(F)ccc4nc3OC)CC2)c1,0.934 µM (active),1.05 µM (active)
CCCCC1CCN(CCCC(=O)c2ccccc2C)CC1,16.4 µM (active),13 µM (active)
CN(C)CCCCC(=O)Nc1ccc(NC(=S)NC(=O)c2ccc(C(C)(C)C)cc2)cc1,1.3 µM (active),1.46 µM (active)
CC(C)CN(C[C@@H](O)[C@H](Cc1ccccc1)NC(=O)O[C@@H]1CO[C@H]2OCC[C@H]21)S(=O)(=O)c1ccc(N)cc1,inactive,inactive
NC1CCCCN(c2c(F)cc3c(=O)c(C(=O)O)cn(C4CC4)c3c2Cl)C1 (centres undefined),inactive,inactive
O=C(Nc1ccc(S(=O)(=O)Nc2ccccc2Cl)c(Cl)c1)c1ccccn1,inactive,20.6 µM (active)
CNc1ncc2cc(-c3cc(NC(=O)NCCC(C)(C)C)c(F)cc3C)c(C)nc2n1,0.103 µM (active),0.164 µM (active)
C/C=C/C=C/C(CC(=O)O)Nc1ccc(C=O)cc1 (centres undefined),inactive,inactive
CCCCCCCCCCCCCCCCC(C(=O)O)C(O)(CC(=O)O)C(=O)O (centres undefined),inactive,inactive
CCC(C)n1cc(C)c2c(C(=O)NCc3c(C)cc(C)[nH]c3=O)cc(-c3ccc(N4CCNCC4)nc3)cc21 (centres undefined),13 µM (active),18.4 µM (active)
CSCC1OC(n2cnc3c(=O)[nH]cnc32)C(O)C1O (centres undefined),inactive,inactive
O=C(OC1C=C(CO)C2C(OC3OC(CO)C(O)C(O)C3O)OC=CC12O)c1ccc(O)cc1 (centres undefined),inactive,inactive
C=C1CCC[C@]2(C)CC[C@@](O)(C(=C)C(=O)O)C[C@@H]12,inactive,inactive
CC1(C(=O)O)CCCC2(C)C3=CCC4CC3(CCC12)CC4CO (centres undefined),inactive,inactive
CC(=O)c1cc2c(cc1O)OC(C)(C)C=C2,inactive,inactive
O=C(O)c1cccc(C(=O)CCC2OC(n3cnc4c(=O)[nH]cnc43)C(O)C2O)c1 (centres undefined),inactive,inactive
